AmpC inh detg: AmpC beta-lactamase inhibition with detergent present; P00811; AID 485294; 370,000 tested, 0.041% active; Potency, µM (top dose mostly 114 µM), usual class: inhibitors; AmpC hydrolysis of nitrocefin, absorbance 480 nm, 0.01% Triton; note: nearly all actives have a fitted effect of over 25% in size
Target sequence (P00811 whole entry, looked up): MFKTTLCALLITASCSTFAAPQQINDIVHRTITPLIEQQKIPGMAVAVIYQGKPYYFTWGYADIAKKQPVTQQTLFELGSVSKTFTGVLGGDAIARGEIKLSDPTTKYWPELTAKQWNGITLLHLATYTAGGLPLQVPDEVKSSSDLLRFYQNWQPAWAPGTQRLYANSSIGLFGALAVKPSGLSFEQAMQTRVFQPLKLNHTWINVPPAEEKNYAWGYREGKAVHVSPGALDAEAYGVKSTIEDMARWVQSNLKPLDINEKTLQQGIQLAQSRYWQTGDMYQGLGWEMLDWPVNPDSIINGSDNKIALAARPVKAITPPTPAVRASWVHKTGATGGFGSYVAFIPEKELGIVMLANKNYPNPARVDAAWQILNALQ
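AmpC (5.3 nM in the dispensed reagent) in 20 mM phosphate pH 7.0 with 0.01% (detergent screen) or 0.0001% Triton X-100 was preincubated with compounds for 15 min at room temperature. Nitrocefin was then added from an 800 uM solution, and hydrolysis was followed at 480 nm.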
AMA1-RON2 inh: AMA1-RON2 (P. falciparum) interaction inhibition | AlphaScreen AMA1-biotinylated RON2 peptide binding | Potency, µM (doses to about 58.2 µM), usual class: inhibitors | 360,000 tested, 0.2% active; note: nearly all actives have a fitted effect of over 45% in size
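AMA1 (3D7) with his tag at 25 nM final met compounds first, then biotinylated RON2 peptide at 25 nM; detection used donor plus acceptor beads, 10 µg/mL apiece, read by AlphaScreen after 30 min at room temperature.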
SARS PLpro yeast: inhibitors of SARS-CoV papain-like protease in yeast. Potency, µM (doses to about 32.9 µM), usual class: activators. 330,000 tested, 0.19% active. S. cerevisiae expressing SARS-CoV PLpro, growth rescue; calls by dose curve; note: nearly all actives have a fitted effect of over 55% in size
Cycloheximide cs: affects cycloheximide protein synthesis inhibition readout, counter-screen. AID 2314. 300,000 tested, 12% active. max response, %. cell reporter, cycloheximide protein synthesis inhibition counterscreen; in the data active = max response mostly above about 13%, no sharp cut-off; inactive = mostly below about 14%; note: read at 38.3 µM for the half of the compounds with a filed dose
Shiga toxin inh: blocks Shiga toxin action in Vero cells; Vero cells, Shiga toxin protein synthesis inhibition reporter; inhibition, % at 38.7 µM; 290,000 tested, 9.2% active; AID 2315; in the data active = inhibition mostly above about 28%, no sharp cut-off; inactive = mostly below about 43%
AmpC inh no detg: blocks E. coli AmpC beta-lactamase in detergent-free assay; P00811; AmpC nitrocefin hydrolysis, absorbance 480 nm, 0.0001% Triton; Potency, µM (doses to about 57.1 µM), actives largely listed as inhibitors; 330,000 tested, 0.52% active; AID 485341; note: nearly all actives have a fitted effect of over 20% in size
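20 mM phosphate pH 7.0 + 0.01% (detergent screen) or 0.0001% Triton X-100; 5.3 nM AmpC reagent; cpd preinc 15 min RT; nitrocefin (800 uM stock) to start; A480 q20 s × 4 min; Activity was normalised to no-enzyme and no-compound control wells.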
A number is an active result. The entries come from a sample that favours hits as a whole. Unless noted, calls come from the whole dose curve; as a rule, active = well fitted curve in the direction sought with a large enough effect; inconclusive = small, poorly fitted or top-dose-only effect, or another doubt; inactive = no such curve, though single readings can be large; an effect the other way counts as inactive or inconclusive.

What do the screens show for `O=C(NNC1CC(=O)N(c2ccccc2)C1=O)c1ccco1` (stereo not drawn)?
AmpC inh detg: inactive; AMA1-RON2 inh: inactive; SARS PLpro yeast: inactive; Cycloheximide cs: inactive; Shiga toxin inh: inactive; AmpC inh no detg: inactive

What do the screens show for `CN(Cc1nc(-c2ccccn2)no1)S(=O)(=O)c1ccc(Br)cc1`?
AmpC inh detg: inactive; AMA1-RON2 inh: inactive; SARS PLpro yeast: inactive; Cycloheximide cs: inactive; Shiga toxin inh: inactive; AmpC inh no detg: inactive

Results for CCCCN=Cc1sc2ccc(OCC)cc2c1O ?
AmpC inh detg: inactive; AMA1-RON2 inh: inactive; SARS PLpro yeast: inactive; Cycloheximide cs: 69; Shiga toxin inh: 67; AmpC inh no detg: inactive

How did COCCNC(=O)C(=O)N/N=C/c1cccs1 do in these assays?
AmpC inh detg: inactive; AMA1-RON2 inh: inactive; SARS PLpro yeast: inactive; Cycloheximide cs: inactive; Shiga toxin inh: inactive; AmpC inh no detg: inactive

What do the screens show for `Cc1ccccc1CS(=O)(=O)c1nnc([C@H](Cc2ccccc2)NC(=O)OC(C)(C)C)o1`?
AmpC inh detg: 28µM; AMA1-RON2 inh: inactive; SARS PLpro yeast: inactive; Cycloheximide cs: 40; Shiga toxin inh: inactive; AmpC inh no detg: 13µM

Results for CCOC(=O)c1ccc(Nc2ncnc3ccccc23)cc1 ?
AmpC inh detg: inactive; AMA1-RON2 inh: inactive; SARS PLpro yeast: inactive; Cycloheximide cs: 46.3; Shiga toxin inh: inactive; AmpC inh no detg: inactive

What do the screens show for `CCCCn1c(N)c(N(CCOC)C(=O)C2CCN(c3ncnc4sc(C)c(C)c34)CC2)c(=O)[nH]c1=O`?
AmpC inh detg: inconclusive; AMA1-RON2 inh: inactive; SARS PLpro yeast: inactive; AmpC inh no detg: inconclusive

Results for O=C(O)CCC(=O)NNC(=O)c1ccc([N+](=O)[O-])cc1 ?
AmpC inh detg: inactive; AMA1-RON2 inh: inactive; SARS PLpro yeast: inactive; Cycloheximide cs: inactive; Shiga toxin inh: inactive; AmpC inh no detg: inactive

What do the screens show for `CSc1nnc([C@@H](N)Cc2ccccc2)o1`?
AmpC inh detg: inactive; AMA1-RON2 inh: inactive; SARS PLpro yeast: inactive; Cycloheximide cs: inactive; Shiga toxin inh: inactive; AmpC inh no detg: inactive

How did CCOC(=O)C1=C(C)N(C)C(=O)NC1c1ccc2c(c1)OCO2 (stereo not drawn) do in these assays?
AmpC inh detg: inactive; AMA1-RON2 inh: inactive; SARS PLpro yeast: inactive; Cycloheximide cs: inactive; Shiga toxin inh: inactive; AmpC inh no detg: inactive

How did COc1ccccc1-c1oc2ccccc2c1-c1ccc2cc[nH]c2c1 do in these assays?
AmpC inh detg: inactive; AMA1-RON2 inh: inactive; SARS PLpro yeast: inactive; AmpC inh no detg: inactive

Results for O=C1c2ccccc2C(=O)c2c1oc(C(F)(F)F)c2C(=O)c1ccccc1 ?
AmpC inh detg: inactive; AMA1-RON2 inh: inconclusive; SARS PLpro yeast: inactive; Cycloheximide cs: 24.5; Shiga toxin inh: inactive; AmpC inh no detg: inactive

How did FC(F)(F)c1cnc(-c2cnc(-c3ccccn3)nc2)c(Cl)c1 do in these assays?
AmpC inh detg: inactive; AMA1-RON2 inh: inactive; SARS PLpro yeast: inactive; Cycloheximide cs: inactive; Shiga toxin inh: 52; AmpC inh no detg: inactive

What do the screens show for `COc1ccc(CC(=O)Nc2cccc(-c3nnc(-c4ccc(C)cc4)o3)c2)cc1OC`?
AmpC inh detg: inactive; AMA1-RON2 inh: inactive; SARS PLpro yeast: inactive; Cycloheximide cs: 25; Shiga toxin inh: inactive; AmpC inh no detg: inactive

Results for NC(=O)COC(=O)c1ccc(S(=O)(=O)NCc2ccco2)cc1 ?
AmpC inh detg: inactive; AMA1-RON2 inh: inactive; SARS PLpro yeast: inactive; Cycloheximide cs: inactive; Shiga toxin inh: inactive; AmpC inh no detg: inactive

What do the screens show for `Cc1ccccc1SCC(=O)N1CCN(c2ccc(C(F)(F)F)cn2)CC1`?
AmpC inh detg: inactive; AMA1-RON2 inh: inactive; SARS PLpro yeast: inactive; Cycloheximide cs: inactive; Shiga toxin inh: inactive; AmpC inh no detg: inactive

How did O=C(c1cccs1)N(C(=O)c1cccs1)c1ccc(Br)cn1 do in these assays?
AmpC inh detg: inactive; AMA1-RON2 inh: inactive; SARS PLpro yeast: inactive; Cycloheximide cs: 37.0; Shiga toxin inh: inactive; AmpC inh no detg: inactive

What do the screens show for `Cn1c(SCC(=O)c2ccccc2)nnc1-c1cnccn1`?
AmpC inh detg: inactive; AMA1-RON2 inh: inactive; SARS PLpro yeast: inactive; Cycloheximide cs: 27; Shiga toxin inh: inactive; AmpC inh no detg: inactive

Results for Cc1ccc(C(=O)Nc2nnc(CC(=O)N/N=C/c3ccncc3)s2)cc1 ?
AmpC inh detg: inactive; AMA1-RON2 inh: inactive; SARS PLpro yeast: inactive; Cycloheximide cs: 30; Shiga toxin inh: 57; AmpC inh no detg: inactive

How did Cc1cccc(C)c1NC(=O)COc1ccc2c(C)c(Cc3ccccc3)c(=O)oc2c1C do in these assays?
AmpC inh detg: inconclusive; AMA1-RON2 inh: inactive; SARS PLpro yeast: inactive; Cycloheximide cs: inactive; Shiga toxin inh: inactive; AmpC inh no detg: inactive

How did COc1ccc(-c2c(C3C4C=CCCC4(C)C(=O)N3Cc3ccccc3)ccc3ccccc23)cc1 (stereo not drawn) do in these assays?
Cycloheximide cs: 103; Shiga toxin inh: active

What do the screens show for `O=C(c1ccc(NC(=S)NCc2ccc(Cl)cc2)cc1)N1CCCCC1`?
AmpC inh detg: inactive; AMA1-RON2 inh: inactive; SARS PLpro yeast: inactive; Cycloheximide cs: inactive; Shiga toxin inh: inactive; AmpC inh no detg: inactive

Results for Cc1nn(-c2ccccc2)c(N)c1N=Nc1ccc2ccccc2c1 ?
AmpC inh detg: inactive; AMA1-RON2 inh: 22.4µM; SARS PLpro yeast: inactive; Cycloheximide cs: 39.1; Shiga toxin inh: 55.6; AmpC inh no detg: inactive

What do the screens show for `CCc1c(C)nc2[nH]nc(-c3ccccc3C)n2c1=O`?
AmpC inh detg: inactive; AMA1-RON2 inh: inactive; SARS PLpro yeast: inactive; Cycloheximide cs: inactive; Shiga toxin inh: inactive; AmpC inh no detg: 0.28µM

Results for O=C(Nc1ccccc1)Nc1nc(-c2ccc(Cl)cc2)cs1 ?
AmpC inh detg: inactive; AMA1-RON2 inh: inactive; SARS PLpro yeast: inactive; Cycloheximide cs: inactive; Shiga toxin inh: inactive; AmpC inh no detg: inactive

How did COC(=O)c1ccc(NC(=O)c2cccc(N3C(=O)C4C5C=CC(C6CC56)C4C3=O)c2)cc1 (stereo not drawn) do in these assays?
AmpC inh detg: inactive; AMA1-RON2 inh: inactive; SARS PLpro yeast: inactive; Cycloheximide cs: 33; Shiga toxin inh: 64; AmpC inh no detg: inactive

Results for CC(=O)c1cccc(NC(=O)c2cc(-c3ccco3)nc3ccccc23)c1 ?
AmpC inh detg: inactive; AMA1-RON2 inh: inactive; SARS PLpro yeast: inactive; Cycloheximide cs: inactive; Shiga toxin inh: 33; AmpC inh no detg: inactive

How did Nn1cnc2c([nH]c3ccccc32)c1=O do in these assays?
AmpC inh detg: inactive; AMA1-RON2 inh: inactive; SARS PLpro yeast: inactive; Cycloheximide cs: inactive; Shiga toxin inh: inactive; AmpC inh no detg: inactive

How did O=c1c(-c2ccc(O)cc2)coc2cc(O[C@@H]3O[C@H](CO)[C@@H](O)[C@H](O)[C@H]3O)cc(O)c12 do in these assays?
Cycloheximide cs: 27; Shiga toxin inh: 61

How did CCc1nn(CCCC(=O)NCc2ccccc2C)c(=O)c2cc3occc3n12 do in these assays?
AmpC inh detg: inactive; AMA1-RON2 inh: inactive; SARS PLpro yeast: inactive; Cycloheximide cs: inactive; Shiga toxin inh: inactive; AmpC inh no detg: inactive

How did N#Cc1ccc(NC(=O)c2cc(=O)c3ccccc3o2)cc1 do in these assays?
AmpC inh detg: inactive; AMA1-RON2 inh: inactive; SARS PLpro yeast: inactive; Cycloheximide cs: inactive; Shiga toxin inh: inactive; AmpC inh no detg: inactive

Bioassay records from PubChem BioAssay.
